Only some compounds are listed: those with a hit (about 2.9% of all), similar ones and a draw of the others.
Nrf2 inh = Nrf2 pathway inhibition; hit rate 2.1% among 360,000; A549 ARE-Fluc reporter, luciferase luminescence, 18-24 h; Potency, µM (series often up to 46 µM), for inactives: at the top dose activity change, negative = inhibition, most hits filed as inhibitors; also: % is scaled to controls: 0 for no effect and ±100 for the full control effect; nearly all actives have a fitted effect of over 60% in size
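Quantitative HTS in A549 cells stably bearing an antioxidant response element-firefly luciferase construct. Inhibition of Nrf2-driven transcription was scored by luminescence after 18-24 h of compound exposure at 37 °C.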
A549 tox-1 = kills or reduces viability of A549 cells in Nrf2 counter-screen; A549 ARE-Fluc cells, CellTiter-Fluor viability, 18-24 h; Potency, µM (titrated, usually from 46 µM), without a hit: at the top dose activity change, negative = cytotoxicity, usual class: inhibitors; hit rate 0.16% among 390,000; also: % is scaled to controls: 0 for no effect and ±100 for the full control effect
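Cytotoxicity counterscreen: CellTiter-Fluor fluorescence was measured in A549 ARE_Fluc cells after 18-24 h of compound exposure in a concentration series. The subsequent BugLite luminescent read reports ARE-luciferase activity.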
Nrf2 activator = activates Nrf2 signaling | AID 624171 | hit rate 0.31% among 410,000 | Potency, µM (titrated, usually from 46.1 µM), for the others: at the top dose activation, actives largely listed as activators | AREc32 ARE-luciferase reporter (MCF7-derived line), luminescence, 24 h; also: % of control where 0% means no effect; nearly all actives have a fitted effect of over 65% in size
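Quantitative high-throughput format: AREc32 reporter cells, 1000 per well, received compound by pin transfer and were incubated 24 hr at 37 deg C, 5% CO2, before Steady-Glo luminescence detection.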
S2 tox = viability counter-screen for ATXN expression inhibitors. S2 cells (HEK-293 line with an ATXN2-luciferase reporter) viability, CellTiter-Fluor protease fluorescence, 24 h. Potency, µM (series often up to 56.7 µM), most hits filed as cytotoxic. hit rate 0.49% among 400,000; also: nearly all actives have a fitted effect of over 40% in size
ATXN2 expr inh = reduces ATXN2 reporter expression in HEK-293 cells | hit rate 0.72% among 360,000 | HEK-293 ATXN2-luciferase reporter, luminescence, 24 h | Potency, µM (highest dose often 57 µM), inactives show at the top dose activity change, negative = inhibition, actives largely listed as inhibitors | AID 1745845; also: % is scaled to controls: 0 for no effect and ±100 for the full control effect; nearly all actives have a fitted effect of over 55% in size
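ATXN2-luciferase reporter cells (luciferase flanked by upstream and downstream ATXN2 gene portions) were treated 24 h at 37 °C with compounds at up to 57 uM. SteadyGlo luminescence gave expression; GF-AFC fluorescence gave viability.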
FLuc enzyme inh = counter-screen for Nrf2 inhibitors: firefly luciferase enzyme inhibition; shares compounds with Nrf2 inh; purified firefly luciferase, luminescence inhibition; Potency, µM (doses to about 57.5 µM), without a hit: at the top dose activity change, negative = inhibition, hits mostly inhibitors; hit rate 4% among 1,400; AID 720522; also: % is scaled to controls: 0 for no effect and ±100 for the full control effect; nearly all actives have a fitted effect of over 65% in size
Target sequence (P08659 whole entry, looked up): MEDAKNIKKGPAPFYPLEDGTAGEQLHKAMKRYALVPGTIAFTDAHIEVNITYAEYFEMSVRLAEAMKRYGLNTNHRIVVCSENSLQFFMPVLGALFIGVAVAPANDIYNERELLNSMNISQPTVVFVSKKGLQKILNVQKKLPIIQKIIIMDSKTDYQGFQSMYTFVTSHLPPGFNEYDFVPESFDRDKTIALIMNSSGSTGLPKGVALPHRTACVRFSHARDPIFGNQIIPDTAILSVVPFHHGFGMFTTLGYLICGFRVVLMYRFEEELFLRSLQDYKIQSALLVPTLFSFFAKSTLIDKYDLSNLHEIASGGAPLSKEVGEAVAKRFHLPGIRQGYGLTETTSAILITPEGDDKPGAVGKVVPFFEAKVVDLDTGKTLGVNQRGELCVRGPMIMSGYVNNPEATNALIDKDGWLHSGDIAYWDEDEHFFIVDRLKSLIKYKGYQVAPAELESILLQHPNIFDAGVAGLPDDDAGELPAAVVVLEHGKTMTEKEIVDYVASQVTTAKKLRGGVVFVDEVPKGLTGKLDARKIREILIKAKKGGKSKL
A549 tox-2 = A549 cytotoxicity, Nrf2 inhibitor counterscreen | shares compounds with Nrf2 inh | A549 ARE-Fluc cells, cytotoxicity counterscreen | Potency, µM (top dose mostly 46.1 µM), inactives show top-dose activity change, negative = cytotoxicity, actives largely listed as inhibitors | hit rate 2% among 1,400 | AID 720523;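 also: cells exposed to compounds for 18 to 24 hours; % is scaled to controls: 0 for no effect and ±100 for the full control effect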
ARE-Fluc inh = reduces Nrf2 ARE reporter signal in A549 cells. hit rate 74% among 1,400. shares compounds with Nrf2 inh. A549 ARE-firefly luciferase reporter, luminescence. Potency, µM (highest dose often 46.1 µM), without a hit: at the top dose activity change, negative = inhibition, actives largely listed as inhibitors; also: % is scaled to controls: 0 for no effect and ±100 for the full control effect; nearly all actives have a fitted effect of over 65% in size
* = called active by the depositor; [ ] = another dose, or the depositor's remark. Calls follow the shape of the dose curve; as a rule, active = well fitted curve in the direction sought with a large enough effect; inconclusive = small, poorly fitted or top-dose-only effect, or another doubt; inactive = no such curve, though single readings can be large; an effect the other way counts as inactive or inconclusive. Potency is read from the fitted curve at half-maximal effect.

Results for CCCOC1CCCN(C(=O)c2ccc3oc(C(C)C)nc3c2)C1 (stereo not drawn) ?
Nrf2 inh: inconclusive; A549 tox-1: -0.9%; Nrf2 activator: 3.0%; S2 tox: inactive; ATXN2 expr inh: 45.3%

How did CC(C)(C)c1nc(N2CCN(C(=O)c3ccco3)CC2)c2nnn(Cc3ccccc3)c2n1 do in these assays?
Nrf2 inh: 8.2µM*; A549 tox-1: inconclusive; Nrf2 activator: 0.4%; S2 tox: inactive; ATXN2 expr inh: -35.1%; FLuc enzyme inh: 0.9%; A549 tox-2: inconclusive; ARE-Fluc inh: 1.3µM*

Results for COC(=O)C1(C)COP(=O)(Nc2ccc(OC)cc2)OC1 (stereo not drawn) ?
Nrf2 activator: -0.6%; S2 tox: inactive; ATXN2 expr inh: 2.4%

What do the screens show for `C[C@@H]1C=CC(=O)O[C@@H]1c1ccc(Cl)cc1`?
Nrf2 inh: 9.2µM*; A549 tox-1: -0.7%; Nrf2 activator: 0.4%; S2 tox: inconclusive; ATXN2 expr inh: inconclusive; FLuc enzyme inh: 0.7%; A549 tox-2: -15.0%; ARE-Fluc inh: 5.8µM*

What do the screens show for `O=C(c1ccc(Cl)c(S(=O)(=O)N2CCCCC2)c1)N1CCCCC1`?
Nrf2 inh: 15.5%; A549 tox-1: -1.0%; Nrf2 activator: 0.2%; S2 tox: inactive; ATXN2 expr inh: -5.5%

How did Cc1nc2ccccc2n1Cc1ccc(Br)cc1 do in these assays?
Nrf2 inh: inconclusive; A549 tox-1: 0.6%; Nrf2 activator: 2.2%; S2 tox: inactive; ATXN2 expr inh: inconclusive; FLuc enzyme inh: -20.7%; A549 tox-2: 2.9%; ARE-Fluc inh: inconclusive

What do the screens show for `COc1ccc(NC(=O)c2cc(S(=O)(=O)N3CCCC3)cn2C)cc1Cl`?
Nrf2 inh: 3.66µM*; A549 tox-1: -6.7%; Nrf2 activator: 0.2%; S2 tox: inconclusive; ATXN2 expr inh: -16.7%; FLuc enzyme inh: -15.6%; A549 tox-2: 1.4%; ARE-Fluc inh: 16.2%

What do the screens show for `Cc1ccc(S(=O)(=O)N2CCc3ccccc3CC2)cc1`?
Nrf2 inh: 8.2µM*; A549 tox-1: -1.8%; Nrf2 activator: 2.9%; S2 tox: inactive; ATXN2 expr inh: inconclusive; FLuc enzyme inh: 2.8%; A549 tox-2: -1.7%; ARE-Fluc inh: 4.11µM*

What do the screens show for `COc1cc(C(=O)N2CCCc3ccccc32)c([N+](=O)[O-])cc1OC`?
Nrf2 inh: 5.9%; A549 tox-1: 2.0%; Nrf2 activator: 2.9%; S2 tox: inactive; ATXN2 expr inh: -7.0%

Results for O=C(CCCN1C(=O)/C(=C/c2ccccc2Cl)SC1=S)NNC(=O)c1ccc(Cl)cc1 ?
Nrf2 inh: 8.2µM*; A549 tox-1: 0.1%; Nrf2 activator: -1.5%; S2 tox: inactive; ATXN2 expr inh: inconclusive; FLuc enzyme inh: -4.6%; A549 tox-2: -21.9%; ARE-Fluc inh: 7.31µM*

What do the screens show for `CC(=O)N(Cc1ccc(F)cc1)c1cccc(C)c1C`?
Nrf2 inh: 0.4%; A549 tox-1: 1.7%; Nrf2 activator: -0.5%; S2 tox: inactive

Results for COCCNC(=O)c1cccc(OC2CCN(Cc3ccc(OC(F)F)cc3)CC2)c1 ?
Nrf2 inh: inconclusive; A549 tox-1: -1.3%; Nrf2 activator: -0.4%; S2 tox: inactive; ATXN2 expr inh: inconclusive

What do the screens show for `CN1CCN(S(=O)(=O)c2cccc(C(=O)Nc3nc(-c4ccccc4)cs3)c2)CC1`?
Nrf2 inh: -19.2%; A549 tox-1: 14.2%; Nrf2 activator: 7.2%; S2 tox: inactive; ATXN2 expr inh: 5.6%

What do the screens show for `O=c1c2c(nc3c(-c4ccc(Cl)cc4)c[nH]n13)CCCC2`?
Nrf2 inh: 7.94µM*; A549 tox-1: -11.9%; Nrf2 activator: -1.1%; S2 tox: inconclusive; ATXN2 expr inh: 15.8µM*; FLuc enzyme inh: -15.9%; A549 tox-2: -16.2%; ARE-Fluc inh: 6.51µM*

Results for CN(C)CCNC(=O)C(=O)NCC(c1ccc2c(c1)OCO2)N1CCN(c2ccc(F)cc2)CC1 (stereo not drawn) ?
Nrf2 inh: -7.9%; A549 tox-1: -1.7%; Nrf2 activator: 0.3%; S2 tox: inactive; ATXN2 expr inh: -12.5%

What do the screens show for `O=C(C1COc2ccccc2O1)N(Cc1cccnc1)c1nc2c(Cl)cccc2s1` (stereo not drawn)?
A549 tox-1: 0.6%; Nrf2 activator: 4.4%

What do the screens show for `COc1ccc(OC)c(NS(=O)(=O)c2cccc3cccnc23)c1`?
Nrf2 inh: inconclusive; A549 tox-1: 1.9%; Nrf2 activator: 26.6%; S2 tox: inactive; ATXN2 expr inh: 0.7%

How did CCc1ccc2ncc3c(-c4ccc(F)cc4)nn(CC(=O)NC4CCCCC4)c3c2c1 do in these assays?
Nrf2 inh: 1.64µM*; A549 tox-1: 0.0%; Nrf2 activator: -0.7%; FLuc enzyme inh: -0.3%; A549 tox-2: -2.3%; ARE-Fluc inh: inconclusive

What do the screens show for `Cc1nc2c(C)c(C)c(C)c(C)c2nc1C`?
Nrf2 inh: 10.1%; A549 tox-1: -3.5%; Nrf2 activator: -0.1%; S2 tox: inactive; ATXN2 expr inh: -11.7%

How did O=C(O)C1CCCN1c1nc(-c2ccc(Cl)c(Cl)c2)cc(C(F)(F)F)n1 (stereo not drawn) do in these assays?
Nrf2 inh: 7.31µM*; A549 tox-1: -13.6%; Nrf2 activator: 0.1%; S2 tox: inactive; ATXN2 expr inh: -8.7%; FLuc enzyme inh: -11.7%; A549 tox-2: -20.5%

What do the screens show for `NNC(=O)c1cc(-c2cccs2)nc2ccccc12`?
Nrf2 inh: inconclusive; A549 tox-1: 25.7%; Nrf2 activator: 0.2%; S2 tox: inactive

What do the screens show for `COc1ccc(S(=O)(=O)Nc2ccc(Cc3ccncc3)cc2)cc1OC`?
Nrf2 inh: 6.51µM*; A549 tox-1: -17.2%; Nrf2 activator: 3.3%; S2 tox: inactive; ATXN2 expr inh: -18.6%; FLuc enzyme inh: 1.8%; A549 tox-2: 3.9%; ARE-Fluc inh: inconclusive

Results for CC/C(=N/NC(=O)c1ccc2c(c1)OCO2)c1ccccc1O ?
Nrf2 inh: 5.17µM*; A549 tox-1: -22.1%; Nrf2 activator: 0.0%; S2 tox: inconclusive; FLuc enzyme inh: 10.7µM*; A549 tox-2: -8.5%; ARE-Fluc inh: -15.5%

What do the screens show for `O=[N+]([O-])c1cc(S(=O)(=O)C(F)(F)F)ccc1N1CCN(c2ccccc2)CC1`?
Nrf2 inh: inconclusive; A549 tox-1: -6.2%; Nrf2 activator: 0.0%; S2 tox: inactive; ATXN2 expr inh: -25.6%
